The whole screen tested about 290,000 compounds, of which about 160 (0.055%) were called active. Rule as the data show it: active = inhibition above about 50%; inactive = the rest. Only a selection was taken, and actives are over-represented in it overall.
target: Tyrosine-protein phosphatase non-receptor type 22 (Homo sapiens) (UniProt Q9Y2R2); assay: inhibitors of LYP phosphatase, biochemical, fluorescence intensity, uHTS (AID 1779); details: recombinant LYP phosphatase, at 11.5 µM, active compounds read high;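 also: plate controls were vehicle with enzyme for no effect and no enzyme for full effect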
Sequence (Q9Y2R2 whole entry, looked up): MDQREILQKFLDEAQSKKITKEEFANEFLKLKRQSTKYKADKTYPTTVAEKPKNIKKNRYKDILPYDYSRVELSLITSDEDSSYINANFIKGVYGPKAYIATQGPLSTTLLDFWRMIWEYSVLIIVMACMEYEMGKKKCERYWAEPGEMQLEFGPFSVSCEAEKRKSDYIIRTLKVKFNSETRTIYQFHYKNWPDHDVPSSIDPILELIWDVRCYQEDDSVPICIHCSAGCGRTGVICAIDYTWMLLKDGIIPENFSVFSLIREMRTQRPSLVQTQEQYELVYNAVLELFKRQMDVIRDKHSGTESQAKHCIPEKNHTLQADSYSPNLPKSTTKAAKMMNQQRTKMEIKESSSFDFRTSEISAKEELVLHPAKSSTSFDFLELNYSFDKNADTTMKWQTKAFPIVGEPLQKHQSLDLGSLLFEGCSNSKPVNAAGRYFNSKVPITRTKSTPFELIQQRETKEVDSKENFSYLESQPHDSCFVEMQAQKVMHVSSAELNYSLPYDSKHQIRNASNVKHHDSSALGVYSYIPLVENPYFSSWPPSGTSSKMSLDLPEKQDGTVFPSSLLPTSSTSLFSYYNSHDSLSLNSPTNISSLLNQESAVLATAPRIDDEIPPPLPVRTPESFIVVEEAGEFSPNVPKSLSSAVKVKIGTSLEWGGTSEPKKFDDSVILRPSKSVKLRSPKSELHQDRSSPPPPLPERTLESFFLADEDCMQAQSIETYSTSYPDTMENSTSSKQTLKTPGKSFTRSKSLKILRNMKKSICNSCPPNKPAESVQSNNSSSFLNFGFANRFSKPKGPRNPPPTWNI

inhibition, active:
Cc1cc(NC(=O)Cn2c(=O)n(CCCCC(=O)NC3CCN(Cc4ccccc4)CC3)c(=O)c3ccccc32)n[nH]1 73.8%
N#CC(C(=O)NC1CCCCC1)=C1CCCCC1 62.7%
Cn1nc(-c2ccccn2)nc2c(=O)n(C)c(=O)nc1-2 73.5%
NC(=O)Nc1ccccc1C(=O)NCCc1ccccc1 65%
Cc1ccc2c(c1)N(C(=O)CCC(=O)NCc1cccc(Br)c1)CC(C)O2 (centres undefined) 90.4%
CCOC(=O)c1cnc2c(Cl)c(Cl)ccc2c1NCCN1CCOCC1 59.4%
CCOc1ccc(C(=O)Nc2ccc(Cl)cn2)cc1Cl 80.4%
COc1cc2c(cc1OC)C(C(=O)N1CCCCC1)C(c1ccccc1F)N(C)C2=O (centres undefined) 64.6%

inhibition, inactive:
N#Cc1ccc(N/N=C/c2cn(-c3ccccc3)nc2-c2ccccc2)c([N+](=O)[O-])c1 -1.1%
Cc1cccc(NC(=S)N=Nc2c(O)n(CN3CCOCC3)c3ccccc23)c1C -4.1%
CCOC(=O)C(C(=O)NCC1CCCO1)C1CCCCC1 (centres undefined) -4.2%
N#C/C(=C/c1ccccc1OCc1ccc(F)cc1)c1ccc(C(=O)O)cc1 -6.7%
CC(C)C(OC(=O)c1cc2occc2n1C)C(=O)NCc1ccc2c(c1)OCO2 (centres undefined) 3.8%
COc1cc(/C=C2\SC(=O)N(Cc3ccc(Cl)cc3)C2=O)cc([N+](=O)[O-])c1O 33%
CC(=O)c1ccc2c(c1)C1C=CCC1C(C(=O)O)N2 (centres undefined) 3.3%
COc1cc(/C=C(\C#N)C(=O)Nc2cccc(C(=O)O)c2)ccc1OCc1ccc(C)cc1 -1.7%
CC(Oc1ccc([N+](=O)[O-])cc1Cl)C(=O)Nc1ccc(C(N)=O)cc1 (centres undefined) -5.5%
Cc1ccc(C(=O)COC(=O)c2cc(=O)[nH]c3ccccc23)cc1 -5.1%
CCN(CCO)Cc1csc2ccc(Br)cc12 -8.6%
O=[N+]([O-])c1cc(Cl)cc(/C=N/n2cnnc2)c1O 3.8%
CCOC(=O)c1ccc(-c2ccc3c(=O)c4ccccc4n(C)c3c2)cc1F -15.2%
CCS(=O)(=O)N1CCN(S(=O)(=O)c2ccc3ccccc3c2)CC1 -9.2%
O=C(CCc1c[nH]c2ccccc12)OCc1cccc([N+](=O)[O-])c1 -6%
CCC(=O)Nc1ccc(/C(C)=N/NC(=O)c2c(-c3ccccc3Cl)noc2C)cc1 -2.5%
CC(C)(C)c1nc(S(=O)(=O)c2ccc(Cl)cc2)c(N2CCOCC2)o1 -10.6%
COc1ccc(C(CC(=O)N2CCCCC2)c2c(OC)cc(OC)c3ccc(=O)oc23)cc1 (centres undefined) -2.3%
CC(c1ccccc1)n1c(N2CCN(C)CC2)nc2c1c(=O)[nH]c(=O)n2C (centres undefined) -0.2%
CSc1ccccc1NC(=O)CSc1nnc(Cc2ccccc2)o1 -12.7%
CC(=O)Nn1c(COc2ccccc2C)nc2ccccc2c1=O -4.5%
CCCC(=O)NC(=S)Nc1ccccc1F -10.5%
N#C/C(=C\c1ccc(OCc2ccc(F)cc2)cc1)C(=O)Nc1cccc(C(=O)O)c1 5.5%
Cc1cccc(NC(=O)c2cc(-c3ccc(C)s3)nc3ccccc23)n1 6.1%
Cn1c(=O)c2ncn(CC(=O)N/N=C/c3ccco3)c2n(C)c1=O -9.9%
CCOc1ccc(N(CC(=O)NC(C)C)C(=O)CCC(=O)Nc2ccccn2)cc1 2.9%
CCN(CCCNC(=O)COc1cc(=O)n(CC)c2ccccc12)Cc1ccccc1 6.1%
CC1Cc2ccccc2N1CC(=O)Nc1ccc(S(=O)(=O)N(C)C)cc1 (centres undefined) 0.3%
COc1ccc(NS(=O)(=O)c2ccc3c(c2)[C@H]2C=CC[C@H]2[C@@H](c2ccc(C(=O)O)cc2)N3)cc1 4.5%
C=C(C)Cn1c(SCC(=O)O)nc2c1c(=O)[nH]c(=O)n2C -3.9%
O=C(Nc1cc(Cl)cc(Cl)c1)C(NCC1CCCO1)c1ccccc1 (centres undefined) 0%
COc1ccc(N2CCN(C(=O)c3ccc(COc4ccc5c(C)cc(=O)oc5c4)cc3)CC2)cc1 2.8%
COC(=O)C(C)n1cnc2c(nnn2-c2ccc(C)cc2)c1=O (centres undefined) -13%
Cc1ccc(C(=O)N/N=C\c2cccs2)cn1 1.2%
CCCC[N+](C)(C)CCC(=O)NC(C)(C)CS(=O)(=O)[O-] -4.3%
O=C(O)CC/C(=N/NC(=O)c1cn(-c2ccccc2)nc1-c1ccccc1)C(=O)O -3.5%
O=C(O)C1CCCCC1C(=O)Nc1ccc(Cl)cc1 (centres undefined) -1.6%
CC(=O)c1cccc(NC(=O)c2ccc(OC3CSC3)cc2)c1 -7%
COCCCNc1nc2c(-c3ccc(C)cc3)nnn2c2ccccc12 -6.1%
O=C(NCc1ccncc1)c1cncc(Br)c1 -9.5%
COc1ccc(C(=O)Nc2ccc(Cl)cn2)cc1Cl 0.7%

Reference: PubChem BioAssay AID1779 (Sanford-Burnham Center for Chemical Genomics, 2009)
